This passage reports outcome, max response and Potency results from PubChem BioAssay (NCATS).

Values joined by “and” are separate entries in the source; they are usually repeats but may differ in a detail not shown here. Identical values can stand only once. Values without a mark were called inactive. Inconclusive results are not listed. Where a call stands in place of a potency, no number is given. Active and inactive are the calls of the source. Unless noted, the call rests on the fitted dose curve; in most records, active means well fitted curve in the direction sought with a large enough effect; inconclusive means small, poorly fitted or top-dose-only effect, or another doubt; inactive means no such curve, though single readings can be large; an effect the other way counts as inactive or inconclusive.

In assay [1] the target is Peroxisome proliferator-activated receptor delta (Homo sapiens) (UniProt Q03181). The assay is described as follows: qHTS assay for small molecule agonists of peroxisome proliferator-activated receptor delta signaling (AID 588534; calls by dose curve). In outline: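 Titration series tested in agonist mode on beta-lactamase reporter cells; 18 hrs at 37 C after a 5 hr pre-incubation. Readout: CCF4 fluorescence, 2 hrs RT. Hill equation gives EC50 and maximal response.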
Peroxisome proliferator-activated receptor delta (Homo sapiens), sequence (Q03181 whole entry, looked up): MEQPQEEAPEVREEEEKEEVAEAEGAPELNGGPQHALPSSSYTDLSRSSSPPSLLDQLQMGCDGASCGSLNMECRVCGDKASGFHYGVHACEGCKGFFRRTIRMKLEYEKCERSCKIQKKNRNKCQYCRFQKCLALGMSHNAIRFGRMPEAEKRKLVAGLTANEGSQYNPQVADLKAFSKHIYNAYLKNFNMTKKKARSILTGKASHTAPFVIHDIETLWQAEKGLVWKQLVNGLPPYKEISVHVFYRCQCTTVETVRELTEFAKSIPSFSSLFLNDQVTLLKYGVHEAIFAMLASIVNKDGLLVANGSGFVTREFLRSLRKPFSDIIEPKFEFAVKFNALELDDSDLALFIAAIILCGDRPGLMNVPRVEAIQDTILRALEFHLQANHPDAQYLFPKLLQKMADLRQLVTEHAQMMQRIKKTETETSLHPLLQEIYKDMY
In general terms: qHTS replaces the single test concentration by a dilution series.

Assay [2] has as its target Vitamin D3 receptor (Homo sapiens) (UniProt P11473). Briefly: qHTS assay for small molecule agonists of vitamin D receptor signaling (AID 588543; calls by dose curve). In outline:
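qHTS in agonist mode: compound titrations stimulate a VDR-driven β-lactamase reporter in HEK293T cells over 16 h at 37 °C. Response normalized to 50 nM 1α,25-dihydroxyvitamin D3 = 100%, DMSO = 0%; Hill fitting gives EC50 and maximal response.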

The target in assay [3] is Peroxisome proliferator-activated receptor alpha (Homo sapiens) (UniProt Q07869). Briefly: qHTS assay for small molecule agonists of the peroxisome proliferator-activated receptor alpha (PPARalpha) signaling pathway (AID 651778). The note with it: PathHunter PPARalpha complementation, chemiluminescence, 6 h; max response: stronger effect = higher value. In a few lines: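 Chemiluminescence from complemented enzyme reported PPARalpha activation in cells after 6 hr of compound treatment at 37 C. The detection reagent was incubated for 60 min at room temperature, and compounds were scored as agonists.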
Peroxisome proliferator-activated receptor alpha (Homo sapiens), sequence (Q07869 whole entry, looked up): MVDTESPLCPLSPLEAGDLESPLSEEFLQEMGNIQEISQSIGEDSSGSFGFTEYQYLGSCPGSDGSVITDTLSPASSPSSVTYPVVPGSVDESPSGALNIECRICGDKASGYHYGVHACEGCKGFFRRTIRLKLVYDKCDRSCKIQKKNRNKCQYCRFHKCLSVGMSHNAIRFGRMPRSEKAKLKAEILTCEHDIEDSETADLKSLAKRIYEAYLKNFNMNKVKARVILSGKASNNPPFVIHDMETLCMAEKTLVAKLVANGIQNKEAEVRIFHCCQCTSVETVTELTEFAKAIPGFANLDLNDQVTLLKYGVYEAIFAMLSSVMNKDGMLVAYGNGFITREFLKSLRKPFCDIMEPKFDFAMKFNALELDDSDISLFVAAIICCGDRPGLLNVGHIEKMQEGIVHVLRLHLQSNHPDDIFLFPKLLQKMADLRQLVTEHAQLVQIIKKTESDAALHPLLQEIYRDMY

Assay [4] deals with Luciferin 4-monooxygenase (Photinus pyralis) (UniProt P08659). The assay is described as follows: Biochemical firefly luciferase enzyme assay for NPC (AID 624030).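 Further: purified P. pyralis luciferase at 10 nM with luciferin and ATP substrate; series mostly up to about 59 µM; nearly all actives have a fitted effect of over 70% in size.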 In a few lines: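 Direct inhibition of firefly luciferase enzyme (10 nM final, 50 mM Tris Acetate) assessed by luminescence within 5 minutes. Percent activity scaled between DMSO and PTC124 positive control, with concentration-effect curves classified by fit quality and response.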
Luciferin 4-monooxygenase (Photinus pyralis), sequence (P08659 whole entry, looked up): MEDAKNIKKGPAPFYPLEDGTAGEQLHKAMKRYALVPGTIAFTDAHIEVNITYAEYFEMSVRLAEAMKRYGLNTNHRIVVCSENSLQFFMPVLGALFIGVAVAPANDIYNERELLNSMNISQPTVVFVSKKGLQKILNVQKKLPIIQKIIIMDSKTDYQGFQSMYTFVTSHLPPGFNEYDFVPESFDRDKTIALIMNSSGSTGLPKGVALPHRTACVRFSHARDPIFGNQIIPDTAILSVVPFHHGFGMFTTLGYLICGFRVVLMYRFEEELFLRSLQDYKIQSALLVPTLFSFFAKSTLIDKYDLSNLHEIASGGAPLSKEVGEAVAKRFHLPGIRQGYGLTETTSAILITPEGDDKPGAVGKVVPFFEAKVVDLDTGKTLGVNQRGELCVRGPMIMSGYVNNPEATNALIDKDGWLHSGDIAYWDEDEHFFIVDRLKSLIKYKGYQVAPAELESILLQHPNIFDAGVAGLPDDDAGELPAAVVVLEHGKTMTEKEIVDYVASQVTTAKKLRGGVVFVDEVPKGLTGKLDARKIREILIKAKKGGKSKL

Assay [5] addresses Thyroid hormone receptor beta (Homo sapiens) (UniProt P10828). Briefly: qHTS assay for small molecule agonists of thyroid hormone receptor beta signaling (AID 588545; calls by dose curve). In outline: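 HEK 293 TR-UAS-bla; agonist mode; 18 hrs, 37 C; CCF4, ex 405/em 460 and 530 nm; norm. T3 10 nM = 100%, DMSO = 0%; Hill fit → EC50, efficacy.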
The nature of assay [6]: qHTS assay for small molecule agonists of the antioxidant response element (ARE) signaling pathway measured by Nrf2-dependant transcriptional activity - cell viability counter screen (AID 720653; active means well fitted curve in the direction sought with a large enough effect in the repeat runs; an effect the other way counts as inactive or inconclusive; further: potency means the concentration at half of the fitted maximal effect). The note with it: ARE-bla HepG2 viability, CellTiter-Glo ATP luminescence, 16 h; max response: stronger effect = lower value. In a few lines:
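Cytotoxicity counter screen: intracellular ATP quantified by CellTiter-Glo luminescence in the same ARE-bla HepG2 plates, after 16 h compound exposure and a 2 h beta-lactamase substrate step.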

The target of assay [7] is Vitamin D3 receptor (Homo sapiens) (UniProt P11473). Briefly: qHTS assay for small molecule antagonists of vitamin D receptor signaling (AID 588541; calls by dose curve;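 further: receptor activated by calcitriol during compound treatment; series mostly up to about 77 µM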). In a few lines: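 Antagonist-mode beta-lactamase reporter assay: HEK293T VDR-UAS-bla cells were exposed to titrated compound alongside 1-alpha,25-dihydroxyvitamin D3 at 3 nM final for 16 h. Values were normalized to the 50 nM agonist control and DMSO basal, with IC50 and efficacy from Hill equation fits.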
Vitamin D3 receptor (Homo sapiens), sequence (P11473 whole entry, looked up): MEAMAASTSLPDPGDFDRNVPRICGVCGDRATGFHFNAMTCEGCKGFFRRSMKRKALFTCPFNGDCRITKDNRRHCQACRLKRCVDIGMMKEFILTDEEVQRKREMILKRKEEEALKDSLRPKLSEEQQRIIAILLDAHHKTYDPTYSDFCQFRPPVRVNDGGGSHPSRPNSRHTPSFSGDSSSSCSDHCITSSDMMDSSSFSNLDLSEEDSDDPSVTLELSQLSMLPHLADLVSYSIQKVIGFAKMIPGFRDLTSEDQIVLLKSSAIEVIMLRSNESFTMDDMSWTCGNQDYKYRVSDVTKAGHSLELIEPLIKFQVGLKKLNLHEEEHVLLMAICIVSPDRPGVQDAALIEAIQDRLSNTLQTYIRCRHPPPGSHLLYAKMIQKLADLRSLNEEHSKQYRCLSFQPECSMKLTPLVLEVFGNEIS

The target in assay [8] is Retinoic acid receptor RXR-alpha (Homo sapiens) (UniProt P19793). The assay is described as follows: qHTS assay for small molecule antagonists of retinoid X receptor alpha signaling (AID 588546; active means well fitted inhibition curve with a large enough effect in the signal ratio, with a control signal flat, not every such curve was filed as active; the % refers to the signal ratio; further: potency means the concentration at half of the fitted maximal effect;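 on max response: cells stimulated with 9-cis-retinoic acid as agonist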). The note with it: HEK293T RXRa-UAS-bla, beta-lactamase ratio, antagonist mode. In outline:
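Beta-lactamase reporter inhibition, read as CCF4 fluorescence ratio (ex 405, em 460/530 nm) after 2 h at RT. HEK293T UAS-bla cells, 2500/well, were stimulated with 9-cis-RA at 500 or 100 nM final alongside test compound for 18 h at 37 C.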

Assay [9] deals with Mitogen-activated protein kinase 10 (Mus musculus) (UniProt Q61831). The assay is described as follows: JNK3 AlphaScreen Assay (AID 530; active means well fitted curve in either direction with a large enough effect, not every such curve was filed as active;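 further: kinase came from lysate of stimulated human HepG2 cells; signal reports phosphorylation of biotinylated GST-cJun 1-79 at Ser73 with 10 µM ATP; series mostly up to about 57 µM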). In a few lines: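 Kinase buffer: 20 mM Tris-HCl pH 7.6, 10 mM MgCl2, 1 mM DTT, 0.1 mM Na3VO4, 0.01% Tween-20; ATP 10 uM. Substrate biotin-GST-cJun(1-79), enzyme from activated HepG2 lysates. Detection by Ser73 phospho-antibody AlphaScreen.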
On the technique in general: In Alpha technology, singlet oxygen from a donor bead excites a nearby acceptor bead.

Assay [10] addresses DNA dC->dU-editing enzyme APOBEC-3G (Homo sapiens) (UniProt Q9HC16). The assay is described as follows: qHTS for inhibitors of Vif-A3G interactions: Validation (AID 588379). In outline:
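Yellow fluorescence (Ex 488, Em 500-530) of Vif-coexpressing HeLa A3G-eYFP cells, scanned by Acumen cytometer, reports blocked A3G degradation. Cells plated at 700/well overnight at 37 deg C before compound addition, then a further overnight compound incubation at 37 deg C.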

Retinoic acid receptor RXR-alpha (Homo sapiens), sequence (P19793 whole entry, looked up): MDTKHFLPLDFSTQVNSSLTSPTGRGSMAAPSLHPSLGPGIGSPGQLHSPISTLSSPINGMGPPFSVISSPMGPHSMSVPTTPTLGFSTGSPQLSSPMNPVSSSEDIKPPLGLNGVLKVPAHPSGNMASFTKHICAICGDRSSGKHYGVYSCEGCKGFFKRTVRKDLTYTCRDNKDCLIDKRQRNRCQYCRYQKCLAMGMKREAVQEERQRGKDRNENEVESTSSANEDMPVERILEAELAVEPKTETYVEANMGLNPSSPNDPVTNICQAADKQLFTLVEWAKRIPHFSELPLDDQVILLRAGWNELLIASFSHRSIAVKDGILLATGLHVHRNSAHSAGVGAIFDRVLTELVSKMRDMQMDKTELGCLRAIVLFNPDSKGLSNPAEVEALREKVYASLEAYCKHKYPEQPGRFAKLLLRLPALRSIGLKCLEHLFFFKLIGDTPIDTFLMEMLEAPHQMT
DNA dC->dU-editing enzyme APOBEC-3G (Homo sapiens), sequence (Q9HC16 whole entry, looked up): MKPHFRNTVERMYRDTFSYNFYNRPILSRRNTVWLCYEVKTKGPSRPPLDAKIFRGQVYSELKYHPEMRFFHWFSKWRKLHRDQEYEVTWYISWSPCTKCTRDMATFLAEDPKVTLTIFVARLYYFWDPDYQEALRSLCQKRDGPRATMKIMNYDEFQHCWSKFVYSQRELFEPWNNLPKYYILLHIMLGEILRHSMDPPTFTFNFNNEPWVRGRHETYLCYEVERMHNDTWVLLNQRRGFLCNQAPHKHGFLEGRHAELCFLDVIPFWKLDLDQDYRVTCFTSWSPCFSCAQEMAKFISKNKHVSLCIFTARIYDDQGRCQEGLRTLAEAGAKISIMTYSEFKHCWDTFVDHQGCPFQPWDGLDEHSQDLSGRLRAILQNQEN
Thyroid hormone receptor beta (Homo sapiens), sequence (P10828 whole entry, looked up): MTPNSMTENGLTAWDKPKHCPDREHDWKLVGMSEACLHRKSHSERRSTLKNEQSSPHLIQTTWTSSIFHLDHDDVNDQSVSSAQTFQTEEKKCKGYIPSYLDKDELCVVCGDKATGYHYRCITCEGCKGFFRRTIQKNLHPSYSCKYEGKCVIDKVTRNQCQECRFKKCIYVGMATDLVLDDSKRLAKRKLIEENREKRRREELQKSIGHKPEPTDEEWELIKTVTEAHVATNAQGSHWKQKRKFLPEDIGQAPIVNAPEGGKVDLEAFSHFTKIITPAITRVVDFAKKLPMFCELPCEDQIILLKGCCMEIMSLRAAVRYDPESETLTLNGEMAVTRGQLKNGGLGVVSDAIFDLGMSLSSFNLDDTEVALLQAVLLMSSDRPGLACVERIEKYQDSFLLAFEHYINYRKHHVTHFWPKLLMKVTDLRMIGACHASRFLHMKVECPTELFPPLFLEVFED

Take `CC(C)=O`: in assay [1], the call was inactive.
With `O=C1C=C2C(=CCOC2O)O1` (stereo not drawn), the result in [1] and in [2] was inactive. Also, in assay [3], the max response is 0.776%.
On to `CNC1=CN(O)C(c2ccccc2)=c2cc(Cl)ccc2=N1`, for which the Potency result in assay [4] was “inactive”.
In the case of `CC(C)N(C(=O)CCl)c1ccccc1`, the call in [2] was inactive. Further, in assay [5], the Potency result is “inactive”. Further, the max response in [3] is -1.12%. Besides, the Potency in assay [6] is 39.8 µM (active).
As to `CCCCN(CC)c1c([N+](=O)[O-])cc(C(F)(F)F)cc1[N+](=O)[O-]`, the compound was classed as inactive in [1] and in [2]. Besides, the Potency result in assay [7] and in [5] was “inactive” each time. Further, the max response in assay [8] was -14%; in [3], -2.71%; in [6] it was -14.4%.
Take `N#Cc1c(Cl)c(Cl)c(Cl)c(C#N)c1Cl`: in assay [5], the Potency result is “inactive”. Also, the Potency in assay [8] was 7.08 µM (active); in [6], 70.8 µM (active). Besides, the max response in assay [3] is -3.28%.
Consider `O=P(N[C@@H](c1ccccc1)[C@@H]1C[C@H]1CO)(c1ccccc1)c1ccccc1`, for which the call in assay [9] was inactive.
`COc1ccc(CC2c3cc(OC)c(OC)cc3CCN2C)cc1OC` (stereo not drawn): the compound was called inactive in assay [10].
`COC(=O)[C@@]1(Cc2ccccc2)[C@H]2c3cc(C(=O)N(C)C)[nH]c3C[C@H]2CN1C(=O)c1ccccc1`: in assay [9], the compound was called inactive.
For the compound `COc1ccc2c(c1OC)C(=O)O[C@@H]2C1c2cc3c(cc2CCN1C)OCO3` (stereo partly drawn), the compound was called inactive in assay [10].
For `COC(=O)[C@@H]1C[C@@H]1[C@@H](NP(=O)(c1ccccc1)c1ccccc1)c1ccccc1`, the compound was called inactive in assay [9].
As for `COC1=C[C@H]2[C@H]3Cc4ccc(OC)c(O)c4[C@@]2(CCN3C)CC1=O`, in assay [10], the call was inactive.
As for `C[C@@H]1O[C@H](O[C@H]2C[C@@H](O)[C@]3(CO)[C@H]4[C@H](O)C[C@]5(C)[C@@H](C6=CC(=O)OC6)CC[C@@]5(O)[C@H]4CC[C@]3(O)C2)[C@@H](O)[C@H](O)[C@H]1O`, in [9], the outcome was inactive.
Same read-out and setting: the value for `CNC(=O)[C@@H]1C[C@H]1[C@@H](NP(=O)(c1ccccc1)c1ccccc1)c1ccccc1` was “inactive”; that for `COC(=O)[C@H]1C[C@@H]1[C@H](NP(=O)(c1ccccc1)c1ccccc1)c1ccccc1` was “inactive”; that for `CC1N(P(=O)(c2ccccc2)c2ccccc2)CC(O)(c2ccccc2)CC12CC2` (stereo not drawn) was “inactive”.
In the case of `CCCC/C(C)=C/[C@@H](NP(=O)(c1ccccc1)c1ccccc1)c1ccccc1`, the call in [9] was inactive.
The same measure, in the same setting: the value for `COC(=O)[C@@H]1C[C@@]1(C)[C@@H](NP(=O)(c1ccccc1)c1ccccc1)c1ccccc1` was “inactive”; that for `CCCC/C=C/[C@@H](NP(=O)(c1ccccc1)c1ccccc1)c1ccccc1OC` was “inactive”.
In the case of `CC1CC[C@@]2(OC1)O[C@@H]1[C@@H](O)[C@H]3C4CC[C@H]5C[C@@H](O[C@@H]6O[C@H](CO)[C@H](O[C@@H]7O[C@H](CO)[C@@H](O)[C@H](O[C@@H]8OC[C@@H](O)[C@H](O)[C@H]8O)[C@H]7O[C@@H]7O[C@H](CO)[C@@H](O)[C@H](O[C@@H]8O[C@H](CO)[C@@H](O)[C@H](O)[C@H]8O)[C@H]7O)[C@H](O)[C@H]6O)[C@H](O)C[C@]5(C)C4CC[C@]3(C)[C@H]1[C@@H]2C` (stereo partly drawn), in assay [10], the outcome was inactive.
`COc1cc2c(cc1OC)-c1c(OC)c(OC)c(CO)c3c1C(C2)N(C)CC3` (stereo not drawn): the compound was called inactive in assay [10].
In the case of `C[C@]12[C@H](O)CC3C(CC[C@@H]4C[C@@H](O)CC[C@]34C)[C@@]1(O)CC[C@@H]2C1=CC(=O)OC1` (stereo partly drawn), in assay [10], the outcome was inactive.
As for `COC(=O)[C@@]1(Cc2ccccc2)[C@H]2c3cc(C(=O)N(C)C)n(C)c3C[C@H]2CN1C(=O)c1ccccc1`, the compound was classed as inactive in assay [9].
Take `CN1C[C@@H](CO)C=C2c3cccc4[nH]cc(c34)CC21` (stereo partly drawn): the call in assay [10] was inactive.
On to `CC1CCC2C(C)C(=O)OC3OC4(C)CCC1C32OO4` (stereo not drawn), for which the compound was called inactive in assay [10].
As for `COc1ccc2c(c1OC)C(=O)O[C@@H]2[C@H]1c2cc3c(cc2CCN1C)OCO3`, the compound was classed as inactive in [9].
In the case of `O=C(Oc1ccc([N+](=O)[O-])cc1)N1CCC(N2CCCCC2)CC1`, the outcome in [9] was inactive.
In the case of `CC(C)[C@]1(NC(=O)[C@@H]2C=C3c4cccc5[nH]cc(c45)C[C@H]3N(C)C2)O[C@@]2(O)C3CCCN3C(=O)[C@H](Cc3ccccc3)N2C1=O` (stereo partly drawn), the call in assay [10] was inactive.
In the case of `CN(C)C1C(=O)C(C(N)=O)=C(O)[C@@]2(O)C(=O)C3=C(O)c4c(O)cccc4[C@@](C)(O)C3[C@H](O)C12` (stereo partly drawn), the compound was classed as inactive in assay [10].
Take `COc1ccc(CC2NCC(O)C2OC(C)=O)cc1` (stereo not drawn): the compound was classed as inactive in assay [10].
As for `C=CC(=O)NCO`, the compound was called inactive in assay [1] and in assay [2]. The Potency entry in [7] and in assay [5] was “inactive” throughout. Moreover, the max response is 4.89% and 0.243% in assay [8]; -1.6% and -1.01% in assay [3]; -3.08% and -9.83% in assay [6].
In the case of `COC(C)C(O)(C(=O)OC1=CCN2CC[C@H](O)[C@H]12)C(C)C` (stereo partly drawn), in assay [10], the result was inactive.
On the same count and under the same terms, the value for `CN(C)C1C(=O)C(C(N)=O)=C(O)[C@@]2(O)C(=O)C3=C(O)c4c(O)cccc4[C@@](C)(O)C3C[C@@H]12` (stereo partly drawn) was “inactive”.
On to `C/C(=N\C(N)=O)N(C)Cc1ccc(Cl)nc1`, for which the outcome in assay [1] and in [2] was inactive. For the same compound, the Potency entry in assay [7] and in assay [5] was “inactive” in each case. Also, the values for the max response in assay [8], in [3] and in assay [6] were -3.51%, -1.45% and -7.18%, respectively.
On to `O=C1C[C@@H]2OCC=C3CN4CC[C@]56c7ccccc7N1[C@H]5[C@@H]2[C@H]3C[C@@H]46`, for which, in [9], the call was inactive.
Consider `O=c1cccc2n1CC1CC2CN2CCCC[C@H]12` (stereo partly drawn), for which, in assay [10], the call was inactive.
Turning to `CC1=CC(=O)C2=C(C)C[C@H](O)[C@H]3[C@H](C)C(=O)O[C@@H]3C12` (stereo partly drawn), in assay [10], the compound was classed as inactive.
On to `COc1cc2c(cc1OC)-c1c(O)c(OC)cc3c1[C@H](C2)N(C)CC3`, for which the call in assay [10] was inactive.
On to `CCCc1cc2c(n1Cc1ccco1)C(C)C1CN(C(=O)c3ccccc3)C(C)(C(=O)OC)C21` (stereo not drawn), for which the compound was classed as inactive in [9].
In the case of `C=C[C@@H]1C[C@@]1(C)[C@@H](NP(=O)(c1ccccc1)c1ccccc1)c1ccccc1`, the call in assay [9] was inactive.
Regarding `O=CN1CC2CC(C1)c1cccc(=O)n1C2` (stereo not drawn), the result in assay [10] was inactive.
As to `CN1Cc2c(ccc3c2OCO3)C2C(O)Cc3cc4c(cc3C21)OCO4` (stereo not drawn), in assay [10], the outcome was inactive.
